Here are results for 49 compounds from PubChem BioAssay AID588690 (Broad Institute, 2011).

Fewer than 10 of roughly 2,400 compounds were called active. Another 1% or so got no clear call; they are omitted. A selection follows. A number with no mark means an inactive call.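 The calls were made as follows: active = highest replicate activation at or above 34% and every replicate reaching that threshold; inconclusive = meets only one of the two criteria; inactive = meets neither criterion.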

This assay deals with Protein FosB (Mus musculus) (UniProt P13346). In words: activators of mouse delta FosB DNA binding, confirmation, biochemical, fluorescence polarization, TAMRA-CDK5 oligo, cherry-picked samples (AID 588690).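 Also: higher polarization means more probe DNA bound by delta FosB.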 The note with it: purified delta FosB, at 24.9 µM, stronger effect = higher value, normalised: neutral wells 0, positive control 100. On the technique in general: Polarisation of emitted light reports the rotation of a fluorescent probe.
Protein FosB (Mus musculus), sequence (P13346 whole entry, looked up): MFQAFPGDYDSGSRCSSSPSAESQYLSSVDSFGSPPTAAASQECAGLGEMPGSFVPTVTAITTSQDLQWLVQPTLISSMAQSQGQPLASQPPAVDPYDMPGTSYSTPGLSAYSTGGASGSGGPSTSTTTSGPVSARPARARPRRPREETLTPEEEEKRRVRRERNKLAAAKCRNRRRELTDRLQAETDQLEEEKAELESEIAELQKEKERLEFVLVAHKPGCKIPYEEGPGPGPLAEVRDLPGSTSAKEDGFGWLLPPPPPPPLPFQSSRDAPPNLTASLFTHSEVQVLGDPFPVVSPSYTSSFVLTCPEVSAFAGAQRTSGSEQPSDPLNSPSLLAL
Regarding `CN(C)CCN(C(=O)CN1C(=O)c2ccccc2C1=O)c1nc2cc3c(cc2s1)OCCO3`, the activation is 0.813%. The same measure for `Cc1ccc(NC(=O)COc2ccc(/C=C3/NC(=O)NC3=O)cc2)cc1`: 2.85%. The same measure for `O=C(Nc1cccnc1Cl)c1cc(-c2ccccc2O)on1`: -0.741%. Consider `CCOC(=O)C1=C(O)/C(=C/c2ccc(OCC(=O)Nc3ccc(C)cc3)cc2)N=C1C`, for which the activation is 3.13%.

As to `c1ccc(C[C@H]2CNCCN2CCC23CC4CC(CC(C4)C2)C3)cc1`, the activation is 2.28%. As to `COc1ccc(CNC(=O)c2nnn(CC(=O)Nc3cc(C)cc(C)c3)c2N)cc1`, the activation is 3.37%. For `Cc1ccc(S(=O)(=O)N2CCC(Oc3ccc(-n4cnnn4)cc3)CC2)cc1`, the activation is -4.91%. Take `Cn1cccc1/C=C1\SC(=O)N(CC(=O)Nc2ccc(F)cc2)C1=O`: the activation was 0.105%. Take `COc1ccc(/C=C/C(=O)OCC(=O)N2CCN(S(=O)(=O)c3ccc(C)cc3C)CC2)cc1OC`: the activation was -0.0445%. As to `O=C(Cn1nnc(-c2ccc3c(c2)OCO3)n1)NCc1ccco1`, the activation was -2.21%. For the compound `Nc1nc(SCC(=O)Nc2cc(C(F)(F)F)ccc2Cl)[nH]c(=O)c1NC(=O)c1ccco1`, the activation is -8.35%.

Turning to `O=C(N/N=C/c1cccc(Br)c1)c1ccc(N2CCCC2=O)cc1`, the activation was 3.06%.

For the compound `Nc1ccc(C(=O)OCC(=O)NC2CCCc3ccccc32)cc1[N+](=O)[O-]` (centres undefined), the activation is 0.712%.

As to `COc1ccc(Br)cc1C(=O)NC(=S)Nc1cc(-c2nc3ccccc3[nH]2)ccc1C`, the activation is -0.0125%.

Take `COc1cccc(OCc2cc(/C=N/NC(=O)c3nc(Cl)c(Cl)c(N)c3Cl)ccc2OC)c1`: the activation is 1.13%. On to `Cc1cc(C)c2nc3nc(C)cc(C)c3c(N)c2c1`, for which the activation is 0.483%. Next, `O=C(Nc1ccccc1)Nc1nnc(COc2ccccc2F)s1`: -9.71%; `Cc1ccc(OCC(=O)Nc2ccccc2C(=O)NC2CC2)cc1C`: 1.23%. As to `COc1ccc(-c2cc(=O)c3c(O)cc(O[C@@H]4O[C@H](CO[C@@H]5O[C@@H](C)[C@H](O)[C@@H](O)[C@H]5O)[C@@H](O)[C@H](O)[C@H]4O)cc3o2)cc1O`, the activation is 0.468%. In the case of `O=C(Nc1ccc(S(=O)(=O)N2CCc3ccccc3C2)cc1)c1ccccc1`, the activation was 6.54%. Take `NC(N)=Nc1nc2ccc(Br)cc2c(=O)[nH]1`: the activation was -0.0365%. `Cc1cc(NC(=O)Nc2c[nH]c(=O)[nH]c2=O)ccc1Br`: the activation was 7.25%. The same measure for `CCN1CCN(c2cc3nc(C)n(Cc4ccccc4)c(=O)c3cc2NC(=O)c2ccccc2F)CC1`: 3.66%. In the case of `C=CCn1c(=NC(=O)c2ccc(S(=O)(=O)N3CCCC3)cc2)sc2cc(NC(C)=O)ccc21`, the activation is 2.06%. On to `CS(=O)(=O)c1ccc(-c2nnn(CC(=O)Nc3ccc4c(c3)OCCO4)n2)cc1`, for which the activation was 2.96%. With `CC(=O)Nc1ccc(NC(=O)COc2ccccc2C(=O)Nc2cccc(Cl)c2Cl)cc1`, the activation is -3.31%. Regarding `Cn1c(=O)oc2cc(S(=O)(=O)N3CCC(C(=O)Nc4ccc(OC(F)(F)F)cc4)CC3)ccc21`, the activation is 3.32%. `Cc1ccc(C(=O)NNC(=O)c2cc3cc4ccccc4nc3s2)cc1`: the activation is -0.255%. Consider `CN(CC(=O)Nc1ccc(Cl)cc1)C(=O)CNC(=O)c1ccc2ccccc2c1`, for which the activation is 6.82%. Next, `C#CCOCCOCCOCCNc1nc(N2CCN(C(=O)C([C@@H](C)O)n3cc([C@@H](N)CCCCN)nn3)CC2)nc(N2CCN(C(=O)[C@H](CCCCN)n3cc(CN)nn3)CC2)n1` (some centres undefined): -0.353%; `Cc1nn(Cc2ccc(Cl)cc2)c(Cl)c1/C=N/NC(=O)CNc1ccccc1F`: 1.57%.

On to `Cc1ccc(C)c(NC(=O)C(OC(=O)c2ccc(C)s2)c2ccccc2)c1` (centres undefined), for which the activation is -0.981%. Take `Nc1nc(COC(=O)CCC(=O)c2ccc(Cl)cc2)nc(Nc2ccccc2)n1`: the activation was 0.207%. For the compound `COc1ccc(Cn2c(=S)[nH]c3cc(C(=O)N4CCCCC4)ccc3c2=O)cc1`, the activation is -2.01%.

With `COc1ccc(-c2cc(=O)oc3cc(OC(C)C(=O)Nc4ccc(CN5CCOCC5)cc4)ccc23)cc1` (centres undefined), the activation was 0.361%. Next, `Cc1cc(NC(=O)CSc2nc3cc(Cl)ccc3c(=O)n2Cc2ccco2)no1`: 3.74%; `O=C(Nc1nc(-c2ccc(-c3ccccc3)cc2)cs1)c1cnccn1`: 5.91%. As for `O=C(Cn1nnc(-c2ccccc2)n1)NCc1ccc2c(c1)OCO2`, the activation was 5.36%. Take `Cc1sc2ncnc(N3CCC(C(=O)Nc4nc5ccc(Cl)cc5s4)CC3)c2c1C`: the activation is 5.08%. With `CC(Sc1nc(-c2ccccc2)cc(C(F)(F)F)n1)C(=O)Nc1ccc2c(c1)OCO2` (centres undefined), the activation was 0.405%. Next, `COc1ccc2nc(/N=C(\N)NC(=O)Nc3ccccc3)nc(C)c2c1`: -5.43%. In the case of `COc1ccc(-n2c(SCC(=O)Nc3sc4c(c3C#N)CCCC4)nnc2-c2ccc(O)cc2)cc1`, the activation is 2.22%.

Consider `O=C(Cc1nc2ccccc2[nH]c1=O)c1ccc(Cl)cc1`, for which the activation was 3.64%.

Consider `CCCCNC(=O)C(C)N(CCN(C)C)C(=O)CCCCCN1C(=O)NC(c2ccc(Cl)cc2)C(C(=O)OCc2ccccc2)=C1C` (centres undefined), for which the activation was 3.97%. The same measure for `O=C(/C=C/c1ccc(F)cc1)NCCNC(=O)/C=C/c1ccc(F)cc1`: 5%. `COc1cccc(CNC(=O)c2nnn(CC(=O)Nc3cc(C)ccc3C)c2N)c1`: the activation was 0.657%. As to `CC(=O)Nc1ccc(NC(=O)C(NS(=O)(=O)c2ccc3c(c2)OCCO3)C(C)C)cc1` (centres undefined), the activation was 2.35%. For `COc1ccc(NS(=O)(=O)c2ccc(NC(=O)c3ccc(N(C)S(C)(=O)=O)cc3)cc2)cc1`, the activation is -1.03%. For the compound `O=C(Nc1ccc2ccccc2c1)/C(=C/c1cccc(Br)c1)NC(=O)c1ccco1`, the activation was 5.71%.
